Holding throughout (format): functional
Experiment [1] relates to Plasmodium falciparum. Briefly: GSK_TCMDC: Inhibition of Plasmodium falciparum 3D7 in whole red blood cells, using parasite LDH activity as an index of growth. Test compounds present at 2uM.
The subject of experiment [2] is Plasmodium falciparum. Briefly: GSK_TCMDC: Inhibition of Plasmodium falciparum Dd2 in whole red blood cells, using parasite LDH activity as an index of growth. Test compounds present at 2uM.
For a further experiment, the system named is HepG2. Nature of the experiment: GSK_TCMDC: Percent inhibition of human HepG2 cell line. Test compounds present at 10uM.

As to `OC(c1ccccc1)C1CN(Cc2ccccc2)CCC1(O)c1ccccc1` (centres undefined), the results for the Inhibition in the experiment on Plasmodium falciparum [1], in the experiment on Plasmodium falciparum [2] and with HepG2 were 91%, 82% and 4%, respectively.

Take `Cn1nccc1C(=O)NCCNCc1ccc(-c2cccc(-c3nc4cc(C(F)(F)F)ccc4[nH]3)c2)cc1.O=C(O)C(F)(F)F`: the Inhibition – broadly, the relative decrease from the control value, in per cent – with Plasmodium falciparum [1] turned out to be 100%; with Plasmodium falciparum [2], 99%; in the experiment on HepG2 it was 51%.

Turning to `COc1cccc(NC(=O)c2cc(Br)cc(N3CCN(c4ccncc4)CC3)c2)c1.O=C(O)C(F)(F)F`, the Inhibition in the experiment on Plasmodium falciparum [1] came out at 100%; in the experiment with Plasmodium falciparum [2] it was 79%; with HepG2 it was 30%.

For the compound `COc1c(C2CCN(CCCCNC(=O)c3ccc(-c4ccc(C#N)cc4)c(O)c3)CC2)ccc2c1CCCC2.Cl`, the Inhibition worked out at 100% in the experiment on Plasmodium falciparum [1], 78% in the experiment with Plasmodium falciparum [2] and 35% in the experiment with HepG2.

`O=C(CSc1nnc(-c2ccccc2Br)[nH]1)c1c[nH]c2ccccc12`: the Inhibition with Plasmodium falciparum [1] came to 100%; with Plasmodium falciparum [2], 95%; in the experiment with HepG2 it was 7%.

In the case of `CC(C)n1cc2c(ccc3nc(N)nc(N)c32)n1`, the Inhibition is 92% in the experiment on Plasmodium falciparum [1], 0% in the experiment with Plasmodium falciparum [2] and 65% in the experiment on HepG2.

Turning to `O=C(/C=C/c1ccc(-c2nc3ccc(Cl)cc3[nH]2)cc1)NC1CCN(Cc2ccccc2)CC1`, the Inhibition with Plasmodium falciparum [1] is 100%; in the experiment with Plasmodium falciparum [2], 92%; in the experiment on HepG2, 3%.

As for `CNC(=O)c1cnc(Nc2ccc(OCC(O)CN(C)C)cc2)nc1Nc1cccc(OC(C)C)c1.O=C(O)C(F)(F)F` (centres undefined), the values for the Inhibition in the experiment on Plasmodium falciparum [1], in the experiment on Plasmodium falciparum [2] and in the experiment with HepG2 were 100%, 100% and 21%, respectively.

As to `Cl.c1cc2c3c(cccc3c1)NC(CCCCCCCCC1=Nc3cccc4cccc(c34)N1)=N2`, the Inhibition with Plasmodium falciparum [1] amounted to 93%; with Plasmodium falciparum [2] it was 6%; with HepG2, 14%.

Turning to `COCCCNC(=O)C1CCN(C(c2ccc(Cl)cc2)c2ccc(Cl)cc2)CC1`, the Inhibition with Plasmodium falciparum [1] is given as 91%; with Plasmodium falciparum [2], 63%; in the experiment on HepG2, 5%.

Regarding `CC1(C)NC(N)=NC(=N)N1OCOc1ccc(Cl)cc1.Cl`, the Inhibition in the experiment with Plasmodium falciparum [1] came out at 94%; in the experiment on Plasmodium falciparum [2], 96%; in the experiment on HepG2, 68%.

Take `COc1ccc(C(=O)N2CCC(C(=O)NC(C)c3ccc(-n4ccnc4)cc3)CC2)c2ccccc12` (centres undefined): the figures for the Inhibition in the experiment on Plasmodium falciparum [1], in the experiment with Plasmodium falciparum [2] and in the experiment on HepG2 were 83%, 79% and 12%, respectively.

In the case of `CC1(C)N=C(N)N=C(N)N1CCc1ccccc1.Cl`, the Inhibition is recorded as 93% in the experiment with Plasmodium falciparum [1], 0% in the experiment with Plasmodium falciparum [2] and 50% in the experiment on HepG2.

Consider `COc1ccc2c(NCCc3ccccc3)cc(-c3ccccc3)nc2c1.Cl`, for which the Inhibition in the experiment with Plasmodium falciparum [1] came to 98%; in the experiment with Plasmodium falciparum [2], 1%; with HepG2 it was 13%.

In the case of `Cc1ccc(C2=NNC3(S2)C(=O)Nc2ccc(C)cc23)cc1` (centres undefined), the Inhibition in the experiment on Plasmodium falciparum [1] amounted to 95%; with Plasmodium falciparum [2] it was 89%; with HepG2, 35%.

Take `CC(NCCc1cccc(Cl)c1)C(O)c1ccc(OCCCCCCOc2ccc(C(O)C(C)NCCc3cccc(Cl)c3)cc2)cc1` (centres undefined): the Inhibition with Plasmodium falciparum [1] was found to be 100%; in the experiment with Plasmodium falciparum [2], 100%; in the experiment with HepG2, 96%.

Regarding `COc1cc2c(cc1S(=O)(=O)c1ccc(NC(=O)c3ccc4ccccc4c3)cc1)CCN(C)CC2`, the Inhibition in the experiment on Plasmodium falciparum [1] was determined as 99%; in the experiment with Plasmodium falciparum [2], 28%; in the experiment with HepG2 it was 2%.

In the case of `CN(C)c1cccc2c1nc(-c1ccc3c(c1)CCO3)n2CCNCc1ccccc1.O=C(O)C(F)(F)F`, the Inhibition was found to be 99% in the experiment with Plasmodium falciparum [1], 85% in the experiment on Plasmodium falciparum [2] and 6% in the experiment with HepG2.

For `NC(=O)c1ccc(NCC(=O)Nc2cccc(-c3cccc(-c4nc5cc(F)ccc5[nH]4)c3)c2)cc1`, the Inhibition in the experiment on Plasmodium falciparum [1] turned out to be 97%; with Plasmodium falciparum [2], 32%; in the experiment with HepG2 it was 15%.

As for `CC1CN(c2ccnc3ccc(Sc4ccc(Oc5ccccc5)cc4)cc23)CC(C)N1.Cl` (centres undefined), the Inhibition stood at 100% in the experiment on Plasmodium falciparum [1], 99% with Plasmodium falciparum [2] and 33% with HepG2.

Consider `CCCN(CCC)CCCN(CCCN(CCC)CCC)c1cc(C)nc(Nc2ccc3cc(Br)ccc3c2)n1.Cl`, for which the Inhibition with Plasmodium falciparum [1] came to 98%; with Plasmodium falciparum [2], 99%; with HepG2, 99%.

For `COc1ccc(-c2cnc3ccc(NCc4ccc(F)cc4)nn23)cc1OC`, the figures for the Inhibition in the experiment on Plasmodium falciparum [1], in the experiment on Plasmodium falciparum [2] and in the experiment on HepG2 were 97%, 99% and 35%, respectively.

With `CC(=O)NCCCCC1NC2(C(=O)N(Cc3ccc(C(C)(C)C)cc3)c3ccccc32)C2C(=O)N(C3CCCCC3)C(=O)C12` (centres undefined), the Inhibition came to 91% in the experiment with Plasmodium falciparum [1], 71% in the experiment with Plasmodium falciparum [2] and 0% with HepG2.

Regarding `CC(C)[C@H](NC(=O)c1ccc(O)c(-c2ccc(Cl)c(Cl)c2)c1)C(=O)NCCN1CCCCC1`, the Inhibition came out at 99% in the experiment on Plasmodium falciparum [1], 98% in the experiment with Plasmodium falciparum [2] and 0% in the experiment with HepG2.

Take `Cc1cccc2nc(-c3ccc(-c4ccc(CNCc5ccc(CN)cc5)cc4)s3)[nH]c12.O=C(O)C(F)(F)F`: the Inhibition in the experiment with Plasmodium falciparum [1] was 100%; in the experiment on Plasmodium falciparum [2], 85%; in the experiment with HepG2, 4%.

`Cc1cc(NC(=O)c2cccs2)ccc1OC1CCN(Cc2ccc(C#N)cc2)CC1.O=C(O)C(F)(F)F`: the Inhibition in the experiment on Plasmodium falciparum [1] was 94%; in the experiment on Plasmodium falciparum [2] it was 92%; with HepG2, 34%.

With `COc1ccc(OC)c(Cc2cnc3nc(N)[nH]c(=O)c3c2C)c1`, the Inhibition was 98% in the experiment with Plasmodium falciparum [1], 4% in the experiment with Plasmodium falciparum [2] and 62% in the experiment on HepG2.

As to `O=C(Cc1ccc(Nc2nccc(Nc3cccc4[nH]ncc34)n2)cc1)Nc1ccc(C(F)(F)F)cc1`, the Inhibition was 100% with Plasmodium falciparum [1], 69% in the experiment on Plasmodium falciparum [2] and 12% in the experiment on HepG2.
